Assay [1] is described as follows: small molecules captured by biotinylated probe aFSTL3 – biochemical, small-molecule microarray, fluorescence 635/667, stem cell growth factor project, primary screen (AID 1064).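 Also: measures binding of the biotinylated anti-FSTL3 antibody to printed compounds.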 The conditions noted are these: higher = more signal.
Assay [2] in a line: binders from COS7 lysate, DM2A8 probe, primary screen, torsin A project, cell lysate, small-molecule microarray, fluorescence 635/667 (AID 1065). The conditions noted are these: higher = more signal, COS7 lysate expressing mutant human TOR1A.
Assay [3] in a line: small molecules captured by biotinylated probe aFGF2 – biochemical, small-molecule microarray, fluorescence 635/667, stem cell growth factor project, primary screen (AID 1067).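 Also: measures binding of biotinylated aFGF2 protein to printed compounds on slides; z-score merges feature fluorescence and signal-to-noise across triplicate slides.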 The conditions noted are these: higher = more signal.
Assay [4] is described as follows: small molecules captured by biotinylated probe aFGF10 – biochemical, small-molecule microarray, fluorescence 635/667, stem cell growth factor project, primary screen (AID 1071).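 Also: score merges 667 nm spot intensity and signal to noise from triplicate slides.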 The conditions noted are these: higher = more signal.
Assay [5] addresses Neurogenic locus notch homolog protein 2 (Homo sapiens) (UniProt Q04721). As to the kind of experiment: small molecules binding Notch2 protein – biochemical, small-molecule microarray, 635 nm fluorescence, stem cell growth factors, primary screen (AID 1073). The conditions noted are these: higher = more signal.
Assay [6] addresses Pro-neuregulin-1, membrane-bound isoform (Homo sapiens) (UniProt Q02297). The assay can be described thus: small molecules binding neuregulin-1 protein – biochemical, small-molecule microarray, fluorescence 635/667, psychiatric disease protein project, primary screen (AID 1075).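 Also: score combines 667 nm spot fluorescence with signal to noise.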 The conditions noted are these: NRG1 binding, 635 nm fluorescence, higher = more signal.
Assay [7] concerns Neuregulin-1 EGF-like domain. The assay can be described thus: small molecules binding NRG1 EGF domain – biochemical, small-molecule microarray, 635 nm fluorescence, primary screen (AID 1081).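 Also: binding of the protein to compounds printed on small-molecule microarray slides.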 The conditions noted are these: higher = more signal.
Assay [8] is described as follows: FRG1 expression reporter modulators in myotubes – cell-based, C2C12 myotubes, firefly/Renilla luciferase, luminescence, FRG1 inhibition for FSHD, primary screen (AID 1084). The settings on record: FRG1 promoter luciferase, higher = more signal, called active from +8 up or from −8 down.
A short description of assay [9]: small molecules captured by biotinylated probe aFST – biochemical, small-molecule microarray, fluorescence 635/667, stem cell growth factor project, primary screen (AID 1086).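 Also: score merges 667 nm fluorescence with signal-to-noise of each printed compound spot.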 The settings on record: higher = more signal.
The nature of assay [10]: binders of probe aHhip on microarray, primary screen, stem cell growth factor project, biochemical, small-molecule microarray, fluorescence 635/667 (AID 1087).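 Also: score merges spot fluorescence at 667nm with spot signal to noise ratio.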 The conditions noted are these: higher = more signal.
Assay [11] concerns PRMT1 (protein arginine N-methyltransferase 1). The assay can be described thus: small molecules binding arginine methyltransferase PRMT1 – biochemical, small-molecule microarray, 635 nm fluorescence, primary screen (AID 1088).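 Also: binding of Prmt1 protein to compounds spotted on small-molecule microarray slides.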 The conditions noted are these: higher = more signal.
A short description of assay [12]: growth effects on S. cerevisiae YJM789 – YJM789 clinical isolate, OD600, 24 h, basal, primary screen (AID 1089).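 Also: growth of clinical yeast isolate S. cerevisiae YJM 789 seeded 1000 cells per well; test concentration not given here.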 The settings on record: higher = more signal, called active from +8 up or from −8 down.
Assay [13] is described as follows: S. pombe growth modifiers, basal conditions – strain 972, OD600, 24 h, no modulator, primary screen (AID 1090).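 Also: basal condition with compound alone and no growth modifier present; test concentration not given here.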 The settings on record: S. pombe 972 growth, higher = more signal, called active from +8 up or from −8 down.
Assay [14] can be described thus: budding yeast growth modifiers under rapamycin – strain BY4716, OD600, 96 h, primary screen (AID 1091). Also: test concentration not given here. The conditions noted are these: S. cerevisiae BY4716 + rapamycin, higher = more signal, called active from +8 up or from −8 down.
Assay [15] concerns the target Torsin-1A-interacting protein 2 (Homo sapiens) (UniProt Q8NFQ8). As to the kind of experiment: small molecules binding lysate-expressed LULL1 – cell lysate, human LULL1 lysate, 635/667 nm fluorescence, primary screen (AID 1092).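 Also: probe is lysate of COS7 cells overexpressing human LULL1; score merges per-feature 667 nm fluorescence with signal-to-noise.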 The settings on record: small-molecule microarray, hLULL1 lysate binding, 635 nm fluorescence; higher = more signal.
A short description of assay [16]: optical density change of DRC41 E. coli – strain DRC41, OD650, 24 h, E. coli filamentation project, primary screen (AID 1093).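 Also: MC1000 strain lacking acrAB efflux and sulA so SOS filamentation is blocked; test concentration not given here.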 The settings on record: E. coli DRC41 growth, higher = more signal, called active from +8 up or from −8 down.
Assay [17] in a line: probe aLefty2 binding to arrayed compounds – biochemical, biotinylated probe, 635/667 nm fluorescence, primary screen (AID 1094).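 Also: score merges spot fluorescence near 667 nm with spot signal-to-noise ratio.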 The conditions noted are these: small-molecule microarray, higher = more signal.
The subject of assay [18] is Noggin (protein binding on small-molecule microarray). As to the kind of experiment: small molecules binding Noggin protein – biochemical, 635/667 nm fluorescence, primary screen (AID 1095).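 Also: score merges 667 nm feature fluorescence with signal to noise over triplicate slides.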 The conditions noted are these: 635 nm fluorescence, higher = more signal.
In assay [19] the target is Neurogenic locus notch homolog protein 3 (Homo sapiens) (UniProt Q9UM47). The assay can be described thus: small molecules binding NOTCH3 protein – biochemical, 635/667 nm fluorescence, primary screen (AID 1096). The settings on record: small-molecule microarray, 635 nm fluorescence, higher = more signal.
Assay [20] is described as follows: probe aEGFR binding to arrayed compounds – biochemical, biotinylated probe, 635/667 nm fluorescence, primary screen (AID 1097).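 Also: probe is a biotinylated anti-EGFR antibody binding compounds printed on slides; score combines fluorescence near 667 nm and signal to noise of each spot.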 The conditions noted are these: small-molecule microarray, higher = more signal.

The source made the active and inactive calls.

Chain of Neurogenic locus notch homolog protein 2 (Homo sapiens) (Q04721 whole entry, looked up, canonical isoform): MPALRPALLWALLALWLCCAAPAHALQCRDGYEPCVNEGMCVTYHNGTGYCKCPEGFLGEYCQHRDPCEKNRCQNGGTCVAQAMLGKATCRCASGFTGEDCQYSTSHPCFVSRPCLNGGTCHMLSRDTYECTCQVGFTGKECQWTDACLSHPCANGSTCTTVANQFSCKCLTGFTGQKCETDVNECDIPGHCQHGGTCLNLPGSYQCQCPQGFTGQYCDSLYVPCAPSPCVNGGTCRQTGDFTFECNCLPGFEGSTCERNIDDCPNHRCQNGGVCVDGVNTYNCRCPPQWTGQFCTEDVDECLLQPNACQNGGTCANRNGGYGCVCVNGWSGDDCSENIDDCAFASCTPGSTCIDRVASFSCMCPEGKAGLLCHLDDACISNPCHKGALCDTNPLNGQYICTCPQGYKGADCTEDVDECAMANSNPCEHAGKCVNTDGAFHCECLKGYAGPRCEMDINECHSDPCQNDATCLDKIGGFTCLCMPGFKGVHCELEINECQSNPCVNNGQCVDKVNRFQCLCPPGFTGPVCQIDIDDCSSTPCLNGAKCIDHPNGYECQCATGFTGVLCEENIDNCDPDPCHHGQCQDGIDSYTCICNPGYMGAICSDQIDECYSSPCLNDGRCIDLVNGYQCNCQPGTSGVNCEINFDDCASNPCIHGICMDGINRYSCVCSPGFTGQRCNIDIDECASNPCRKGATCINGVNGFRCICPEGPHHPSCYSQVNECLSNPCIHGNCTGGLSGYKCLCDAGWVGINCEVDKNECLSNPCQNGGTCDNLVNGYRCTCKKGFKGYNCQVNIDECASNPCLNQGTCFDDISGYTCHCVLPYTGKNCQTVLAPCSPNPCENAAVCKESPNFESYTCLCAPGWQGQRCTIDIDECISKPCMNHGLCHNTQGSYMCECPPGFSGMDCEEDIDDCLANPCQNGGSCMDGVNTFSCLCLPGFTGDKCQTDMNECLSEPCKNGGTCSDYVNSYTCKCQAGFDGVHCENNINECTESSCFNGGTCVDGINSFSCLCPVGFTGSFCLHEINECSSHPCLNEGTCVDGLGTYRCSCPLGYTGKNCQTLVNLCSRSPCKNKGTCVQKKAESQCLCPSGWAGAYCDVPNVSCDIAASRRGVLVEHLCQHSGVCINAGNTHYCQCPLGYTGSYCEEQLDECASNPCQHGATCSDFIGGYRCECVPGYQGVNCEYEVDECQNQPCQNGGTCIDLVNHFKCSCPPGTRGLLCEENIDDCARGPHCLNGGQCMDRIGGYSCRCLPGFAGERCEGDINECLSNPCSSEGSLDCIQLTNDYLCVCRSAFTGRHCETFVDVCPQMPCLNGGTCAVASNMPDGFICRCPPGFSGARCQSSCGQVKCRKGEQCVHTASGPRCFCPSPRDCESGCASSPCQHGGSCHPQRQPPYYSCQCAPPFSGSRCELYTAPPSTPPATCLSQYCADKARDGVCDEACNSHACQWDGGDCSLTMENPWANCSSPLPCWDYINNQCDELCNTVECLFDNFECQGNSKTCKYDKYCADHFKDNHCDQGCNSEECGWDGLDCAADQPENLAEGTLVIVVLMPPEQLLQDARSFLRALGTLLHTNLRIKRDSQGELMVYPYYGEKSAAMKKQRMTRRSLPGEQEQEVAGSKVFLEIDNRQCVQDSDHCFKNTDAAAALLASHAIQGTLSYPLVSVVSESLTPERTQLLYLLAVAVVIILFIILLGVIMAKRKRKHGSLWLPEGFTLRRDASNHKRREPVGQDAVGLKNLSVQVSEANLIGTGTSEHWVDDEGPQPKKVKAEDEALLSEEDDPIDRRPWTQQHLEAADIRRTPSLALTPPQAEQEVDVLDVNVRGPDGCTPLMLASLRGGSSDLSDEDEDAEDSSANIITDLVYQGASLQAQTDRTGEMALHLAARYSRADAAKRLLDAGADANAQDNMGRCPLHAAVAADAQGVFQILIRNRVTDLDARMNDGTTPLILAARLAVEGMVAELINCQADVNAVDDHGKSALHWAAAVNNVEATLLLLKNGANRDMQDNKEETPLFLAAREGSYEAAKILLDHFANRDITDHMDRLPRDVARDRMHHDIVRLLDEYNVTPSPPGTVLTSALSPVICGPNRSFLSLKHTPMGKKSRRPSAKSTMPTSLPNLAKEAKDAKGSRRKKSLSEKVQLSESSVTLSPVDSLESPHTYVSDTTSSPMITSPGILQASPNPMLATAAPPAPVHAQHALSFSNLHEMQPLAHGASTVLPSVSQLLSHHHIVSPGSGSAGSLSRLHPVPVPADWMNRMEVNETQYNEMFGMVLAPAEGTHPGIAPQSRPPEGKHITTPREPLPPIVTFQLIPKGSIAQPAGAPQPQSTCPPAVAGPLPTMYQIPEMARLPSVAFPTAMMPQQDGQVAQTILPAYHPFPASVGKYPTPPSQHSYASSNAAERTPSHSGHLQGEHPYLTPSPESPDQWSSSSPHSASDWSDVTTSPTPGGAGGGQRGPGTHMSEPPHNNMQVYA
Chain of Pro-neuregulin-1, membrane-bound isoform (Homo sapiens) (Q02297 whole entry, looked up, the tested form may be a part, canonical isoform): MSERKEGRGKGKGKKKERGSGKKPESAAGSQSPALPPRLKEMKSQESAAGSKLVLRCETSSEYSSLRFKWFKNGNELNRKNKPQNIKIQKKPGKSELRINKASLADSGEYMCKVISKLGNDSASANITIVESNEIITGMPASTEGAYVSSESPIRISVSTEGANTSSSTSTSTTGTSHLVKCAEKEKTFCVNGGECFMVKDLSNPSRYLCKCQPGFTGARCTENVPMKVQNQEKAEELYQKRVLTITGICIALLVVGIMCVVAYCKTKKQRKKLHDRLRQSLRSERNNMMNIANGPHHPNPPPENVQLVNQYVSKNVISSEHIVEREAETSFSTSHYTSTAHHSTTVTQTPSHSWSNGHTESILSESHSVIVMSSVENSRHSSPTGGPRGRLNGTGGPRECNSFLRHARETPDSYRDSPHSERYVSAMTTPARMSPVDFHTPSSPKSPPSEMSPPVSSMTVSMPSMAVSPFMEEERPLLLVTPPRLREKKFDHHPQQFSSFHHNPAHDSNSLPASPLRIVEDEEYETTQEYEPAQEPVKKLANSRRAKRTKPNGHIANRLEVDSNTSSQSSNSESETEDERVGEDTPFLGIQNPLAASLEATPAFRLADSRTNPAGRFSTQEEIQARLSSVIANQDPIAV
Chain of Torsin-1A-interacting protein 2 (Homo sapiens) (Q8NFQ8 whole entry, looked up): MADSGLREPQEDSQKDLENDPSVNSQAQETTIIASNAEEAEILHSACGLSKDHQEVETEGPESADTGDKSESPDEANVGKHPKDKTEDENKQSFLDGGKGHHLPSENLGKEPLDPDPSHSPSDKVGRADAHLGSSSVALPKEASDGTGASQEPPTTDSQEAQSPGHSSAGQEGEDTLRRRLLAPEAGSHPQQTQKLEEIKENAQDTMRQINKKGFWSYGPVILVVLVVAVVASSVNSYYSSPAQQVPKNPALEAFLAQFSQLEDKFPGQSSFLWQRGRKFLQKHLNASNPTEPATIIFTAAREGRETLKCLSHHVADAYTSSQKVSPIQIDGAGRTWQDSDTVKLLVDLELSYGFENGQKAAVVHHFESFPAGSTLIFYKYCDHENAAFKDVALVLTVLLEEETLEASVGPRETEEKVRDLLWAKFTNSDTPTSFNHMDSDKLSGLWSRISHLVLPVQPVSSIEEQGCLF

Regarding `CCOC(=O)C1=CCN(S(=O)(=O)c2ccc(C)cc2)C1c1ccccc1` (stereo not given), the composite z-score is -0.0137 in assay [1]; 0.229 in assay [2]; -0.0232 in assay [3]; 0.535 in assay [4]; 1.5 in assay [5]; 1.44 in assay [6]. For the same compound, the composite z-score in assay [7] was 1.2; in [9], 0.439; in assay [10], 0.113; in assay [11], 1.03; in assay [15] it was 2.93; in assay [17], 0.38. The composite z-score in assay [18] was determined as 0.216; in assay [19], 0.821; in [20] it was 0.227. Besides, the z-score is -0.158 (inactive) in assay [8]; -1.76 (inactive) in [12]; -0.849 (inactive) in [13]; 0.318 (inactive) in [14]; -0.4 (inactive) in assay [16].
With `CCOC(=O)C1=CCC(c2ccco2)N(S(=O)(=O)c2ccc(C)cc2)C1` (stereo not given), the composite z-score in assay [1] was 0.632; in assay [2] it was -0.0497; in assay [3], 0.0061; in assay [4] it was 0.864; in assay [5], 1.62; in assay [6] it was 1.46. For the same compound, the composite z-score in assay [7] was 0.791; in assay [9], 0.803; in assay [10], 0.127; in [11] it was 1.08; in assay [15], 2.62; in assay [17] it was 0.18. In addition, the composite z-score in assay [18] was 0.637; in [19], 1.08; in assay [20], 0.0357. Besides, the z-score in assay [8] was -2.47 (inactive); in [12] it was -0.949 (inactive); in [13], -0.0107 (inactive); in assay [14], -0.013 (inactive); in assay [16], 0.322 (inactive).
Take `CN1C=C(C(=O)OCCS(C)(=O)=O)C(C(=O)OCCS(C)(=O)=O)=CC(c2ccc(CO)cc2)=CC1c1cccs1` (stereo not given): the composite z-score in assay [1] is -0.0269; in assay [2], -0.0376; in assay [3], -0.0448; in [4], 0.236; in assay [5], -0.0588; in [6], 1.47. For the same compound, the composite z-score in [7] is 1.03; in [9], 0.0216; in [10], 0.0024; in [11], 0.568; in assay [15], 2.01; in [17], -0.116. In addition, the composite z-score in [18] is 0.484; in assay [19], 0.407; in assay [20], -0.0594. Besides, the z-score in assay [8] was 2.55 (inactive); in [12] it was 0.379 (inactive); in [13], -3.74 (inactive); in [14], 0.148 (inactive); in [16], 0.326 (inactive).
For the compound `COCCCNC(=O)[C@@]1(Sc2ccc(C)cc2)CC(=O)N(Cc2ccccc2Cl)[C@@H]1c1ccc(CO)cc1I`, the composite z-score was 0.386 in assay [1]; -0.983 in assay [2]; -0.191 in assay [3]; -0.304 in [4]; -0.911 in [5]; 1.08 in assay [6]. Further, the composite z-score in assay [7] was 0.449; in assay [9] it was -0.431; in assay [10] it was -0.0994; in assay [11], -0.76; in assay [15], 1.04; in assay [17], -0.0654. Moreover, the composite z-score is -0.691 in assay [18], -0.318 in [19] and -0.249 in [20]. Also, the z-score in assay [8] was -2.5 (inactive); in assay [12], -0.89 (inactive); in assay [13], -2.01 (inactive); in [14] it was 0.0449 (inactive); in [16], 0.668 (inactive).
For `COc1cccc(/C=C(\C#N)C(=O)Nc2c(C)n(C)n(-c3ccccc3)c2=O)c1`, the composite z-score was -0.408 in assay [1]; 0.251 in assay [2]; -0.107 in [3]; 0.324 in assay [4]; 0.694 in [5]; 1.06 in assay [6]. For the same compound, the composite z-score is 1.1 in assay [7]; 0.336 in assay [9]; -0.216 in [10]; 0.564 in [11]; 2.66 in assay [15]; 0.0852 in [17]. Further, the composite z-score was 0.161 in assay [18], 0.539 in assay [19] and -0.0828 in [20]. Also, the z-score was -0.496 (inactive) in assay [8]; -1.58 (inactive) in assay [12]; -0.958 (inactive) in [13]; -0.978 (inactive) in [14]; -0.23 (inactive) in assay [16].

Source of the values: PubChem BioAssay.
